Measurements taken from PubChem BioAssay AID463173 (ICCB-Longwood Screening Facility, Harvard Medical School, 2010).
Among all 52,000 compounds or so, about 4,300 (8.3%) were called active. Shown is part of a subset that was picked to be rich in actives. Values without a mark were called inactive. No stated cut-off is given here; in the data, active means survival mostly below about 52% (no sharp cut-off); inactive means mostly above about 56%.

Each molecule was assayed on DeltatarO mutant (assay: S. aureus survival, RN4220 and DeltatarO strains – OD600, teichoic acid synthesis inhibitors, primary screen (AID 463173)). Details: S. aureus RN4220 wild type/DeltatarO growth, OD600, 18 h, hits give low values, screened at 18.75 µg/mL (by protocol).
Molecule `Cc1ccc(C)c(CN2C(=O)c3ccccc3S(=O)(=O)c3ccc(C(=O)N4CCN(c5ccccc5F)CC4)cc32)c1` has a survival of 79%.
`Cc1cccc(Cc2c(C)nc3nc(SCc4cccc(F)c4)nn3c2C)c1` showed a survival of 78%.
Work on `CCOc1ccccc1NC(=O)Cn1ccn(-c2ccccc2)c(=O)c1=O` yielded a survival of 49%.
`Cc1ccc(OCCn2cc(C(=O)c3cccs3)c3ccccc32)cc1` showed a survival of 69%.
With `Cc1cc(NC(=O)c2oc3c(c2C)-c2[nH]ncc2CC3)ccc1Br` the survival was 3% (active).
`CN1CCc2c(sc(N)c2C(=O)O)C1` showed a survival of 80%.
`Cc1ccc2c(c1)sc1nc(=O)n(-c3cccc(Cl)c3)c(=O)n12` showed a survival of 85%.
With `Cc1cccc(-c2nc(Cn3c(=O)cc(-c4ccccc4)c4c(C)nn(C)c43)c(C)o2)c1` the survival was -5% (active).
For `COc1ccc(C)cc1NC(=O)c1cc2c(=O)n3cccc(C)c3nc2s1`, the survival was 86%.
With `COc1ccccc1-c1cc(C(=O)Nc2c(C)nn(Cc3ccc(Cl)cc3)c2C)no1` the survival was 29% (active).
In the case of `CCOc1cc(C2C(C(=O)OC)=C(C)NC3=C2C(=O)c2ccccc23)cc(Br)c1OCC` (configuration not stated), the survival is reported as 47%.
In the case of `COc1cccc(CN2C(=O)C3(SCC(=O)N3c3ccc(C)c(Cl)c3)c3ccccc32)c1` (configuration not stated), the survival is reported as 52% (active).
`CC(C)Cn1c(-c2ccccc2Cl)nc2ccccc21` was tested, and the survival was -2% (active).
For `COc1ccccc1-c1cc(C(F)(F)F)nc(S(=O)(=O)CCCC(=O)Nc2cc(C)ccc2O)n1`, the survival was 47% (active).
`O=C(Nc1cnn(Cc2ccc(Cl)cc2Cl)c1)c1noc2c1CCc1ccccc1-2` was tested, and the survival was 47% (active).
`Cc1cc(C)c2c(=O)cc(C(=O)Nc3c(C)n(C)n(-c4ccccc4)c3=O)oc2c1` showed a survival of 65%.
`COc1ccc(Nc2cc(C(=O)NCCCN3CCN(c4ccccc4F)CC3)c3ccccc3n2)c(OC)c1` was tested, and the survival was 48% (active).
For `O=C(Cn1c(=O)n(-c2ccc(Cl)cc2)c(=O)c2sc3ccccc3c21)NC1CCCC1`, the survival was 90%.
In the case of `Cc1ccc(N2CC(NC(=O)c3ccccc3C(F)(F)F)CC2=O)cc1C` (configuration not stated), the survival is reported as 55%.
`Cc1cc(C)cc(OC(=O)c2cc(-c3ccc(Cl)cc3)on2)c1` gave a survival of 94%.
For `Cc1cc(C)cc(OCCn2c(CCNC(=O)C3CCCCC3)nc3ccccc32)c1`, the survival was 92%.
With `CCOc1ccc2c(c1)c(=O)c(C(=O)c1ccc3c(c1)OCO3)cn2Cc1ccc(F)cc1` the survival was 98%.
With `COCCn1c(SCC(=O)Nc2ccc(F)c(Cl)c2)nc2c(oc3ccccc32)c1=O` the survival was 44% (active).
Work on `CCCn1cnc2cc(NCc3ccc(OC)cc3OC)ccc21` yielded a survival of 64%.
Molecule `COc1ccc2c(c1)c1c(c(=O)n(Cc3ccccc3)c(=O)n1Cc1cccc(Cl)c1)n2C` has a survival of 82%.
In the case of `Cc1cccc(NC(=O)COc2ccc3oc4c(c3c2)CCCC4)c1`, the survival is reported as 40% (active).
`COc1ccc(NC(=O)c2cc(-c3ccc(F)cc3)no2)cc1OC` was tested, and the survival was 71%.
`CCn1c(C)c(C)c2cc(C(=O)NCc3ccc(F)cc3)ccc21` showed a survival of 90%.
Molecule `Cc1ccc(C)c(NC(=O)CN2C(=O)CSc3nc(C)cc(C)c32)c1` has a survival of 103%.
With `O=C(c1ccc2c(c1)N(Cc1ccc(F)cc1)C(=O)c1ccccc1S2(=O)=O)N1CCCCCC1` the survival was 71%.
For `COc1ccc(OC)c(NC(=O)c2cn3c4c(ccc(Cl)c4c2=O)OC(C)C3)c1` (configuration not stated), the survival was 87%.
`Cc1ccc(NC(=O)CCn2c(=O)c3cccn3c3ccccc32)cc1C` was tested, and the survival was 46% (active).
`CC(C)NC(=O)C1CCN(C(=O)NCc2ccccc2)CC1` was tested, and the survival was 93%.
With `O=C(NCCn1cc(SCc2cccc(F)c2)c2ccccc21)c1cccc(C(F)(F)F)c1` the survival was 35% (active).
`COc1ccccc1CCNC(=O)C1CCN(c2nnc(C)c3c(C)n(-c4ccc(C)cc4)nc23)CC1` was tested, and the survival was 85%.
For `COc1ccc(-n2nc3c(N4CCC(C(=O)NCc5ccccc5C)CC4)nnc(C)c3c2C)cc1`, the survival was 90%.
`COc1ccc(-c2csc(-c3c(N)c(C(=O)c4ccccc4)n4ccccc34)n2)cc1OC` was tested, and the survival was 43% (active).
In the case of `COc1ccc2oc(=O)c(C(=O)NCCc3c(C)[nH]c4c(C)cccc34)cc2c1`, the survival is reported as 47% (active).
With `COc1cc(CCNC(=O)c2ccc3c(c2)c(C)c(C)n3Cc2cccc(C)c2)cc(OC)c1OC` the survival was 80%.
`Cc1cccn2c(Nc3ccccc3)c(-c3cccs3)nc12` was tested, and the survival was 89%.
In the case of `c1ccc(-n2nc3ccc4nonc4c3n2)cc1`, the survival is reported as 86%.
`Cc1ccc(NC(=O)Cn2c(=O)n(CCCCC(=O)NCc3ccc4c(c3)OCO4)c(=O)c3ccccc32)cc1` showed a survival of 72%.
For `CCN(CCCNC(=O)c1cc2c(=O)n(C)c3ccccc3c2s1)c1ccccc1`, the survival was 57%.
In the case of `CCOC(=O)C1CCCN(C(=O)Cn2ncc3c([nH]c4ccccc43)c2=O)C1` (configuration not stated), the survival is reported as 83%.
In the case of `O=C(COCc1cc(-c2ccc(F)cc2)on1)Nc1cc(Cl)cc(Cl)c1`, the survival is reported as 144%.
Molecule `CCOC(=O)N1CCN(Cc2nc3cc(NC(=O)c4ccccc4Cl)ccc3n2C(C)C)CC1` has a survival of 70%.
In the case of `O=C(CN1CCCC1)N1N=C(c2cccs2)CC1c1cccs1` (configuration not stated), the survival is reported as 86%.
For `CC(C)Nc1nc2c(S(=O)(=O)c3cccc(Cl)c3)nnn2c2ccsc12`, the survival was 70%.
`Cn1cnc(S(=O)(=O)N2CCC(C(=O)NCc3ccccc3Cl)CC2)c1` was tested, and the survival was 118%.
In the case of `CCOc1ccc(N(CC)C(=O)CCc2nc(-c3ccccc3F)no2)cc1`, the survival is reported as 46%.
In the case of `COc1cc(-c2nc(-c3cccc(Cl)c3)c(-c3ccccc3)[nH]2)cc(OC)c1OC`, the survival is reported as 126%.
`Cc1ccc(S(=O)(=O)c2nc(-c3ccco3)oc2SC(C)c2ccccc2)cc1` (configuration not stated) was tested, and the survival was 45% (active).
In the case of `COc1ccc(CCC(=O)NCCc2csc(-c3cccc(F)c3)n2)cc1`, the survival is reported as 83%.
`CN(C)C(=O)c1c(N)no[n+]1[O-]` was tested, and the survival was 56% (active).
Work on `CCOC(=O)c1c(C)oc2nc(C)nc(Nc3ccc(C)c(Cl)c3)c12` yielded a survival of 89%.
`O=C(Nc1ccccc1C(F)(F)F)N1CCC2(CC1)Oc1ccccc1C(=O)N2Cc1ccccc1F` showed a survival of 67%.
In the case of `CCc1ccc(OCC(=O)N(Cc2ccc(C)o2)C2CCS(=O)(=O)C2)cc1` (configuration not stated), the survival is reported as 110%.
`CCOc1ccc(C(=O)N2CCC(c3nc(-c4ccc(S(=O)(=O)N5CCCC5)cc4)no3)CC2)cc1` was tested, and the survival was 92%.
For `CCOC(=O)c1ccccc1NC(=O)c1cnc(N2CCOCC2)c2ccccc12`, the survival was 90%.
`N#Cc1ccc(NC(=O)C2Cc3ccccc3CN2S(=O)(=O)c2ccc(F)cc2)cc1` (configuration not stated) showed a survival of 54%.
`COc1ccccc1C(=O)Nc1nnc(S(=O)(=O)N2CCCCC2)s1` showed a survival of 69%.
For `Cc1ccc(-n2ncc(C(=O)NCCCN3CCN(c4cccc(Cl)c4)CC3)c2-n2cccc2)cc1`, the survival was 75%.
In the case of `CCc1cccc(C)c1NC(=O)Cn1ccn(Cc2ccc(Cl)cc2)c(=O)c1=O`, the survival is reported as 41% (active).
`Cc1cccc(NC(=O)CSc2ncc(-c3ccccc3)[nH]2)c1C` showed a survival of 51%.
Molecule `COc1ccc(-c2ccc(Nc3ccc(C(=O)N4CCCCCC4)cc3)nn2)cc1` has a survival of 71%.
Work on `Cc1c(C(=O)Nc2ccccc2Cl)sc2ncnc(N(C)C3CCCCC3)c12` yielded a survival of 92%.
`COc1ccccc1CN1C(=O)CN(C2CCCCCC2)C(=O)C1c1ccc(C)cc1` (configuration not stated) gave a survival of 88%.
`Cc1cc(C)c(NC(=O)CSc2nc3ccncc3[nH]2)c(C)c1` gave a survival of 119%.
Work on `O=C(CN1C(=O)CSc2ccc(S(=O)(=O)N3CCCC3)cc21)NCc1ccccc1Cl` yielded a survival of 87%.
For `Cc1ccc(Cl)cc1NC(=O)/C(C#N)=C\c1cn(Cc2ccc(F)cc2)c2ccccc12`, the survival was 98%.
`CCCS(=O)(=O)N1CC(=O)N(c2ccc(C)cc2C)C(C)(C(=O)NC2CCCCCC2)C1` (configuration not stated) gave a survival of 67%.
`Cc1ccc(C)c(N2CCN(C(=O)c3cc4cc5ccc(C)cc5nc4o3)CC2)c1` was tested, and the survival was 90%.
Molecule `N#C/C(=C(/O)CN1C(=O)c2ccccc2C1=O)c1nc2ccccc2[nH]1` has a survival of 76%.
Work on `CCc1nnc(SC(CC)C(=O)Nc2cc(C)ccc2C)c2cc3occc3n12` (configuration not stated) yielded a survival of 79%.
In the case of `Cc1ccccc1S(=O)Cc1ccc(C(=O)N2CCN(c3cccc(C)c3C)CC2)o1` (configuration not stated), the survival is reported as 61%.
For `Cc1ccc(Cc2c(C)nc3c(-c4ccccc4)c(C)[nH]n3c2=O)cc1`, the survival was 0% (active).
`CN(Cc1ccccc1)S(=O)(=O)c1nnc(NC(=O)c2ccccc2)s1` was tested, and the survival was 26% (active).
Work on `O=C(c1ccccc1)N1CCc2cc(CNS(=O)(=O)c3ccccc3Cl)ccc21` yielded a survival of 78%.
Molecule `O=C(CCS(=O)(=O)c1cc(Br)cc2c1N(C(=O)C1CC1)CC2)NCc1ccccc1Cl` has a survival of 100%.
Work on `CCn1cc(S(=O)(=O)c2ccccc2)c(=O)c2cc(F)c(N3CCCC3)cc21` yielded a survival of 107%.
Molecule `COc1ccc(NC(=O)Nc2nnc(N3CCCCCC3)s2)cc1` has a survival of 72%.
For `CCCNC(=O)c1ccc2nc(CCc3ccccc3)oc2c1`, the survival was 78%.
For `O=C(CSc1nnc(-c2ccc([N+](=O)[O-])cc2)o1)Nc1ccccc1`, the survival was 81%.
`CCCNC(=O)c1ccc2c(c1)ncn2-c1ccc(C)cc1C` showed a survival of 75%.
With `Cc1ccc(C(C(=O)NC2CCCCC2)N(C(=O)Cc2c[nH]c3ccccc23)C2CC2)o1` (configuration not stated) the survival was 94%.
With `CC1=Nc2cc(C(=O)N3CCC(C)CC3)ccc2Sc2ccc(Cl)cc21` the survival was 90%.
Molecule `CCCCSCCCNC(=O)c1cn(C)c2ccc(S(=O)(=O)N3CCCCCC3)cc2c1=O` has a survival of 63%.
`CC(=O)c1ccc(N2CCN(c3ncnc4c3nc3n4CCCC3)CC2)cc1` gave a survival of 75%.
`Cc1ccc(NC(=O)Cn2c(=O)n(Cc3ccco3)c(=O)c3ccccc32)cc1` gave a survival of 78%.
`O=C(Cc1ccccc1)Nc1c(C(=O)Nc2ccccc2F)oc2ccccc12` showed a survival of 83%.
Molecule `Cc1ccc(C)c(NC(=O)CCOc2ccccc2)c1` has a survival of 77%.
`Cc1cc2nn(-c3ccc(F)cc3)nc2cc1NC(=O)c1ccc(OC(C)C)cc1` showed a survival of 64%.
